# Measurements reported in PubChem BioAssay.
# Calls of active or inactive are those of the source. Unless noted, how the calls were made is not given here.
# Tests used:
# [1] = compound effects on lung adenocarcinoma cell viability – A549, calcein-AM fluorescence, 48 h, basal, profiling panel (AID 1162); conditions: higher = more signal; further: test concentration not given here
# [2] = compound effects on differentiated 3T3-L1 adipocyte viability – cell-based, 3T3-L1 adipocytes, calcein-AM fluorescence, 48 h, basal, profiling panel (AID 1163); conditions: 3T3-L1 adipocytes viability, higher = more signal; further: test concentration not given here
# [3] = compound effects on hepatocellular carcinoma cell viability – HepG2, calcein-AM fluorescence, 48 h, basal, profiling panel (AID 1164); conditions: higher = more signal; further: test concentration not given here
# [4] = compound effects on multiple myeloma cell viability – MM1S, calcein-AM fluorescence, 48 h, basal, profiling panel (AID 1165); conditions: higher = more signal; further: test concentration not given here
# [5] = calcein-AM signal in unstimulated myeloma cells – cell-based, calcein-AM fluorescence, 48 h, PK04 Diversity Set, profiling panel (AID 1166); conditions: RPMI8226 myeloma viability, higher = more signal;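 further: cells grown under basal conditions without added stimulus; test concentration not given here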
# [6] = JC-1 mitochondrial signal, unstimulated HepG2 cells – cell-based, JC-1 fluorescence, 24 h, 100 nL compound, profiling panel (AID 1167); conditions: HepG2 mitochondrial potential, higher = more signal; further: test concentration not given here
# [7] = JC-1 mitochondrial signal, unstimulated adipocytes – cell-based, JC-1 fluorescence, 3T3-L1 adipocytes, 24 h, 100 nL compound, profiling panel (AID 1168); conditions: JC-1 mitochondrial fluorescence, higher = more signal, called active from +8 up or from −8 down; further: test concentration not given here
# [8] = JC-1 mitochondrial signal, unstimulated myeloma cells – cell-based, JC-1 fluorescence, RPMI8226, 24 h, 100 nL compound, profiling panel (AID 1169); conditions: JC-1 mitochondrial potential fluorescence, higher = more signal; further: test concentration not given here
# [9] = JC-1 mitochondrial signal, unstimulated MM1S myeloma – cell-based, JC-1 fluorescence, 24 h, 100 nL compound, profiling panel (AID 1170); conditions: MM1S mitochondrial potential, higher = more signal; further: test concentration not given here
# [10] = resazurin metabolic signal in A549 cells – cell-based, resazurin fluorescence, 24 h, PK04 Diversity Set, profiling panel (AID 1171); conditions: A549 viability, higher = more signal, called active from +8 up or from −8 down; further: test concentration not given here
# [11] = resazurin metabolic signal in HepG2 cells – cell-based, resazurin fluorescence, 24 h, PK04 Diversity Set, profiling panel (AID 1172); conditions: HepG2 viability, higher = more signal; further: test concentration not given here
# [12] = budding yeast growth changes without added modifier – OD600, strain BY4716, 24 h, basal condition, primary screen (AID 1173); conditions: S. cerevisiae BY4716 growth, OD600, 24 h; higher = more signal, called active from +8 up or from −8 down
# [13] = viability profiling in MM1S myeloma cells – cell-based, resazurin fluorescence, basal, 24 h, PK04 Diversity Set, profiling panel (AID 1174); conditions: higher = more signal, called active from +8 up or from −8 down; further: test concentration not given here
# [14] = target: Dihydroorotate dehydrogenase (quinone), mitochondrial (Plasmodium falciparum (isolate 3D7)) (UniProt Q08210); experiment: inhibition of P. falciparum DHODH – biochemical, C-terminal His tag, absorbance 600 nm, primary screen (AID 1175); conditions: PfDHODH enzyme, DCIP absorbance 600 nm; higher = more signal, called active from +8 up or from −8 down;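 further: recombinant parasite enzyme with a five histidine tag at its C terminus; test concentration not given here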
# Dihydroorotate dehydrogenase (quinone), mitochondrial (Plasmodium falciparum (isolate 3D7)), sequence (Q08210 whole entry, looked up): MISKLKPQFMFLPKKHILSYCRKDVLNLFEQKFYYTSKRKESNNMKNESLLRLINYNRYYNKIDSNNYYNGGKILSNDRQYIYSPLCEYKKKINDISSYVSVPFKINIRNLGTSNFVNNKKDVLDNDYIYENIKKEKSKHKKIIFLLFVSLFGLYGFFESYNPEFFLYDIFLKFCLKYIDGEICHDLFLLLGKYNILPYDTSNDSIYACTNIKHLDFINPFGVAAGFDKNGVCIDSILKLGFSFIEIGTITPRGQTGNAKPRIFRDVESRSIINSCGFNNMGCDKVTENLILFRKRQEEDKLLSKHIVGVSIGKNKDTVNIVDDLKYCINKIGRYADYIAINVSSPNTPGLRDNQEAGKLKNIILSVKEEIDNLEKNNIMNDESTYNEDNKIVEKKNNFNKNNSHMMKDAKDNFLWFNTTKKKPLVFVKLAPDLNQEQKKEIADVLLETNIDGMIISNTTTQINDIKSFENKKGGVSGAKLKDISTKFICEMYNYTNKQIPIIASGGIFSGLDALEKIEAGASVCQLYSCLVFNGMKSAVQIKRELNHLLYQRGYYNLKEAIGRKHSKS
# [15] = inhibition of PAO1 biofilm formation – strain PAO1, LB-PBS medium, absorbance 600 nm, primary screen (AID 1176); further: test concentration not given here; conditions: P. aeruginosa PAO1 growth/biofilm, A600, 12 h; higher = more signal
# [16] = growth modulation of vineyard yeast isolate – strain RM11-1a, OD600, basal, 24 h, primary screen (AID 1177);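 further: cultures grown under basal conditions with no added stressor; test concentration not given here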; conditions: S. cerevisiae RM11-1a growth, OD600, 24 h; higher = more signal, called active from +8 up or from −8 down
# [17] = growth of efflux-deficient E. coli DRC39 – strain DRC39, OD650, 24 h, E. coli filamentation inducers, primary screen (AID 1178);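 further: growth measured as culture turbidity by optical density at 650 nm; test concentration not given here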; conditions: E. coli DRC39 acrAB, higher = more signal, called active from +8 up or from −8 down
# [18] = growth of efflux-deficient E. coli DRC39 – strain DRC39, OD650, 48 h, E. coli filamentation inducers, primary screen (AID 1179);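 further: screen aims at cell division blockers that make cells filament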; conditions: E. coli DRC39 delta-acrAB growth, higher = more signal, called active from +8 up or from −8 down
# [19] = viability profiling in RPMI8226 myeloma cells – cell-based, resazurin fluorescence, basal, 24 h, PK04 Diversity Set, profiling panel (AID 1180); conditions: higher = more signal;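 further: RPMI8826 multiple myeloma cell line at 5000 cells per well; test concentration not given here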
# [20] = target: E3 ubiquitin-protein ligase XIAP (Homo sapiens) (UniProt P98170); experiment: small molecules binding XIAP protein – biophysical, small-molecule microarray, fluorescence 635 nm, primary screen (AID 1181); conditions: higher = more signal;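 further: score merges 667 nm emission and signal to noise over triplicate slides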
# E3 ubiquitin-protein ligase XIAP (Homo sapiens), sequence (P98170 whole entry, looked up): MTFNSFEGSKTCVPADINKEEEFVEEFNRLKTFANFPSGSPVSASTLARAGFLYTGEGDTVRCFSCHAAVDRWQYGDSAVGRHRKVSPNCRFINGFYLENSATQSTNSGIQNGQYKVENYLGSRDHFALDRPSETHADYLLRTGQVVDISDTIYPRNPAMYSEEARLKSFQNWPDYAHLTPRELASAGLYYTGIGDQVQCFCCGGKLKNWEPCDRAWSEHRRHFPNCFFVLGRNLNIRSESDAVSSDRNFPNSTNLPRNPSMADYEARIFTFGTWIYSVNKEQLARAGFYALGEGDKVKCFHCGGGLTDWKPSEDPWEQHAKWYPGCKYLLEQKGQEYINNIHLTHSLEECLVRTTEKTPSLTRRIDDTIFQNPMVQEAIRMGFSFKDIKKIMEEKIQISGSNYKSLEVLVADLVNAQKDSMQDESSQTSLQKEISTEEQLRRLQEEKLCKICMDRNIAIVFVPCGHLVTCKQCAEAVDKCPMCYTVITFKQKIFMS
Compound,z-score [1],z-score [2],z-score [3],z-score [4],z-score [5],z-score [6],z-score [7],z-score [8],z-score [9],z-score [10],z-score [11],z-score [12],z-score [13],composite z-score [14],z-score [15],z-score [16],z-score [17],z-score [18],z-score [19],composite z-score [20]
CC(C)=CCCC=C(C)C(O)C1C=CC2C(=O)N(c3ccccc3)C(=O)C2N1Nc1ccc(C#N)cc1 (stereo not given),1.46,0.464,1.47,-1.65,-1.92,-0.428,-0.926 (inactive),-0.483,-1.29,-1.18 (inactive),-1.53,-0.101 (inactive),-1.79 (inactive),-1.49 (inactive),1.36 (inactive),-1.63 (inactive),-0.0959 (inactive),0.65 (inactive),-2.19,0.146
[N-]=[N+]=NCc1ccccc1[C@@H]1OC(c2ccc(OCCCO)cc2)=N[C@]1(Cc1ccccc1N=[N+]=[N-])C(=O)NCC(O)CO (stereo not given in full),-0.619,0.0728,-0.326,-1.78,-1.57,-0.686,0.265 (inactive),-1.2,-0.6,-1.09 (inactive),-0.897,-0.815 (inactive),-0.954 (inactive),-0.728 (inactive),0.507 (inactive),0.628 (inactive),-0.0582 (inactive),0.625 (inactive),-1.47,0.243
NC(=O)N1C(=O)C2C(C1=O)C1C=C(CCCO)C2C(c2ccc(CN3CCCC3)cc2)N1Cc1cc2c(cc1Br)OCO2 (stereo not given),-1.05,0.201,-0.623,-0.0321,0.124,-0.595,-0.472 (inactive),0.159,0.322,-0.855 (inactive),-0.766,-0.222 (inactive),-1.29 (inactive),0.0032 (inactive),0.792 (inactive),-0.572 (inactive),-0.672 (inactive),-0.299 (inactive),-1.5,0.0251
CCOC(=O)C1=CC[C@@H](c2ccccc2)N(S(=O)(=O)c2ccc(C)cc2)[C@H]1c1ccccc1I,-0.855,-1.01,-0.47,-0.676,-0.965,1.5,-1.61 (inactive),1.14,-1.16,0.998 (inactive),0.76,1.25 (inactive),-0.0131 (inactive),-0.158 (inactive),1.05 (inactive),-0.217 (inactive),0.254 (inactive),0.202 (inactive),-1.16,-0.123
COC(=O)[C@@]1(Cc2ccc(F)cc2)[C@H]2c3cc(C(=O)N4CCCC4)n(Cc4cc(F)cc5c4OCOC5)c3C[C@H]2CN1C(=O)c1ccccc1,-1.14,0.364,-1.02,-1.54,-1.55,3.05,-0.484 (inactive),-0.512,-0.744,-1.02 (inactive),-1.29,1.9 (inactive),-0.931 (inactive),-0.224 (inactive),-0.25 (inactive),1.31 (inactive),0.462 (inactive),-1.11 (inactive),-2.88,0.334
C=CCN1C(=O)[C@@]2(O[C@@H](CCn3cc([C@H](O)c4ccccc4)nn3)[C@H]([Si](C)(C)c3ccc(OC)cc3)[C@H]2C)c2cc(N3C(=O)c4cccc5cccc3c45)ccc21,0.248,-0.0484,-1.93,-1.87,-4.04,0.319,-0.127 (inactive),-0.929,-1.37,-1.94 (inactive),-1.36,0.318 (inactive),-2.17 (inactive),-0.0217 (inactive),0.72 (inactive),1.72 (inactive),0.0833 (inactive),-0.0869 (inactive),-2.42,0.212
C=C(CCCC)C(=O)CC[C@H](OC(=O)c1ccccc1-c1ccccc1C(=O)O)c1ccc(OCCO)cc1,-0.107,0.251,-0.549,-3.19,-3.37,0.236,-0.245 (inactive),-0.346,0.258,0.52 (inactive),0.359,-1.6 (inactive),-0.429 (inactive),-1.03 (inactive),0.203 (inactive),0.152 (inactive),0.373 (inactive),-0.636 (inactive),0.147,0.0652
CCOC(=O)C[C@H]1[C@H](OC(=O)c2ccccc2-c2ccccc2)[C@@H](NC(=O)C2CCCCC2)c2cc(OCCCO)ccc2N1C(=O)c1ccc2ccccc2n1,0.448,-0.87,0.581,-0.742,-1.3,-0.28,1.19 (inactive),-0.21,-0.621,-0.417 (inactive),-0.872,0.818 (inactive),-0.0667 (inactive),0.338 (inactive),-0.177 (inactive),0.743 (inactive),-0.53 (inactive),-0.12 (inactive),0.131,-0.0351
N#Cc1ccc(-c2cccc(=O)o2)cc1,-0.719,-1.13,0.37,-0.0271,-0.394,-0.875,0.492 (inactive),0.0366,-0.548,-0.0498 (inactive),-0.518,-0.923 (inactive),0.141 (inactive),-0.578 (inactive),0.0767 (inactive),0.719 (inactive),-1.1 (inactive),-0.0301 (inactive),-0.389,-0.0085
